Measured values reported in PubChem BioAssay (EPA / NIEHS).
Where “and” joins values, the source holds several entries; their conditions need not be identical. Equal entries are not always repeated. Records with an inconclusive call do not appear. Where a structure was tested more than once in an assay, its records may differ in their call. Calls of active or inactive are those of the source. How the source made its calls, unless noted: active means hit-call score of the fitted dose curve at least 0.9, where 1 is the maximum; inactive means score below 0.9.

Columns and labels:
[1] = molecular target: human RAR-related Orphan Receptor gamma (RORg), RORC (gene 6097) (UniProt P51449); test: ATG_RORg_TRANS: Attagene TRANS-FACTORIAL HepG2 Assay for human RAR-related Orphan Receptor gamma (RORg) (AID 2283011; active means hit-call score of the fitted dose curve at least 0.9, where 1 is the maximum)
Sequence of human RAR-related Orphan Receptor gamma (RORg), RORC (gene 6097) (P51449 whole entry, looked up, the tested form may be a part): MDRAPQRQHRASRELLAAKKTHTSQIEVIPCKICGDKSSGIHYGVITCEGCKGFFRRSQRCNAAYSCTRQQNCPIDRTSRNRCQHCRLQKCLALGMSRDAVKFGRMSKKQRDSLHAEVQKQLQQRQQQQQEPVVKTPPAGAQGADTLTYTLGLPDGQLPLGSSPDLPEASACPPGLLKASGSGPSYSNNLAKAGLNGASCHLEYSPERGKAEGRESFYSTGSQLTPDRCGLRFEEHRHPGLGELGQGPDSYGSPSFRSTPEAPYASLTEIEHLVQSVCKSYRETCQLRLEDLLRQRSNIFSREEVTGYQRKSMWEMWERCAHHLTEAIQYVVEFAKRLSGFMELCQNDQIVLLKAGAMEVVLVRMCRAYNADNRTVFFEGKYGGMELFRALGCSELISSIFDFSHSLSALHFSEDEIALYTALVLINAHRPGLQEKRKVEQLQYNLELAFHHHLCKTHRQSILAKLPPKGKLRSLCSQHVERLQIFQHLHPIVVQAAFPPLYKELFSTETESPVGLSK
Method in brief: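 First, HepG2 liver cells were transfected with GAL4-UAS-driven reporter constructs and the RORg-Gal4 fusion. Next, they were treated with chemical for 24 h. Finally, reporter mRNA was quantified by RT-PCR and capillary electrophoresis, with upward activity fitted against DMSO.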

[2] = molecular target: Retinoic acid receptor RXR-alpha (Homo sapiens) (UniProt P19793); test: ATG_RXRa_TRANS: Attagene TRANS-FACTORIAL HepG2 Assay for human Retinoid X Receptor alpha (RXRa) (AID 2283012; active means hit-call score of the fitted dose curve at least 0.9, where 1 is the maximum)
Sequence of Retinoic acid receptor RXR-alpha (Homo sapiens) (P19793 whole entry, looked up, the tested form may be a part): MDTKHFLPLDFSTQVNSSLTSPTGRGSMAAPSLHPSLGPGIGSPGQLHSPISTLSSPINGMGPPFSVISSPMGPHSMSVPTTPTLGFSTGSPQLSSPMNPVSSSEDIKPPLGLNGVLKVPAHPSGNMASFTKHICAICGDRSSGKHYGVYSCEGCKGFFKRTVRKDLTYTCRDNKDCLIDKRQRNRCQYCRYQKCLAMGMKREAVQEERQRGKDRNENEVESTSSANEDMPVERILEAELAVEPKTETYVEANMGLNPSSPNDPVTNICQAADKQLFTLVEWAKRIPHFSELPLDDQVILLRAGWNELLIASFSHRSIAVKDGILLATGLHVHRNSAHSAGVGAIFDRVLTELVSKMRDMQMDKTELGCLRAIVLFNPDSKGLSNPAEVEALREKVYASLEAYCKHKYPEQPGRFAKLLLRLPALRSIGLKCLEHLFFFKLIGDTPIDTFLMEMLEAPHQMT
Method in brief: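 Cells (HepG2) carried transiently transfected GAL4-responsive reporter units. Following a 24 h chemical incubation, reporter mRNA induction was read via RT-PCR fragment analysis; DMSO served as negative control and baseline.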

[3] = molecular target: human Retinoid X Receptor beta (RXRb), RXRB (gene 6257) (UniProt P28702); test: ATG_RXRb_TRANS: Attagene TRANS-FACTORIAL HepG2 Assay for human Retinoid X Receptor beta (RXRb) (AID 2283013; active means hit-call score of the fitted dose curve at least 0.9, where 1 is the maximum)
Sequence of human Retinoid X Receptor beta (RXRb), RXRB (gene 6257) (P28702 whole entry, looked up): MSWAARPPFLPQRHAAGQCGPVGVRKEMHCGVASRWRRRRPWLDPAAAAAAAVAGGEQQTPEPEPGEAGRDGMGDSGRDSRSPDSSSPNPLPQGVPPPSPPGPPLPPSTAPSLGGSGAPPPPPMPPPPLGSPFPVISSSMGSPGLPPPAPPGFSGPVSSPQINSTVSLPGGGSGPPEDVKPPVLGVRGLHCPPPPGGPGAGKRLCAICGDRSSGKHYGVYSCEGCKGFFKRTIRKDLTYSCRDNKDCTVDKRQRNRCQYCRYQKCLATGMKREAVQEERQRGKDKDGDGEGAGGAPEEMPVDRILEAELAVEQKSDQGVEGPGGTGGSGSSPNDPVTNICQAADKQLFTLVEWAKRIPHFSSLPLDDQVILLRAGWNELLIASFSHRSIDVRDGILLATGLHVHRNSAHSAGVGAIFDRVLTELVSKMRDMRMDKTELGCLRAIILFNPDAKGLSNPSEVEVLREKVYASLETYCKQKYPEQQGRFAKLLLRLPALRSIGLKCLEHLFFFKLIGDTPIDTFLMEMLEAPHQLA
Method in brief: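 Multiplexed TRANS reporter assay in HepG2; 24 h dosing; reporter mRNA by RT-PCR/CE fluorescence; gain-of-signal relative to DMSO.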

[4] = read-out: E-selectin (Homo sapiens) (UniProt P16581); test: BSK_3C_Eselectin: BioMAP Diversity Plus: 3C Assay for Eselectin Biomarker Activity (AID 2283015); details: primary human endothelial cells (HUVEC); actives raise or lower the signal
Method in brief: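 ELISA read-out of E-selectin on endothelial monolayers after 24 h chemical treatment. Human umbilical vein primary cells served as the system, with DMSO defining baseline activity for bidirectional fitting.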

[5] = read-out: Interleukin-1 alpha (IL1a), IL1A (gene 3552); test: BSK_BE3C_IL1a: BioMAP Diversity Plus: BE3C Assay for Interleukin-1 alpha (IL1a) Biomarker Activity (AID 2283016); details: primary human bronchial epithelial cells; actives raise or lower the signal
Method in brief: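 Cultures of primary human bronchial epithelial cells receive test chemical. After 24 h, IL-1a is quantified by ELISA, while parallel wells are fixed in TCA and SRB-stained for total protein. Changes in either direction are fitted relative to DMSO.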

[6] = read-out: Monocyte Chemoattractant Protein-1 (MCP1), CCL2 (gene 6347); test: BSK_3C_MCP1: BioMAP Diversity Plus: 3C Assay for Monocyte Chemoattractant Protein-1 (MCP1) Biomarker Activity (AID 2283017); details: primary human endothelial cells (HUVEC); actives raise or lower the signal
Method in brief: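 ELISA read-out of MCP-1 from human umbilical vein endothelial cell cultures harvested 24 h post-dosing. Gain or loss of signal was fitted relative to DMSO.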

[7] = read-out: Monocyte Chemoattractant Protein-1 (MCP1), CCL2 (gene 6347); test: BSK_4H_MCP1: BioMAP Diversity Plus: 4H Assay for Monocyte Chemoattractant Protein-1 (MCP1) Biomarker Activity (AID 2283018); details: primary human endothelial cells (HUVEC); actives raise or lower the signal
Method in brief: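 Readout: MCP-1 ELISA on compound-treated HUVEC, sampled 24 h post-dosing. Baseline and negative control DMSO; bidirectional fit. Overt toxicity checked alongside by sulforhodamine B protein staining at time of biomarker measurement.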

[8] = read-out: Human Leukocyte Antigen - DR isotype (HLADR), HLA-DRA (gene 3122); test: BSK_3C_HLADR: BioMAP Diversity Plus: 3C Assay for Human Leukocyte Antigen - DR isotype (HLADR) Biomarker Activity (AID 2283019); details: primary human endothelial cells (HUVEC); actives raise or lower the signal
Method in brief: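 ELISA readout of surface HLA-DR on human umbilical vein endothelium, taken 24 h after chemical treatment. Gain- and loss-of-signal were both fitted relative to DMSO.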

[9] = read-out: Interleukin-8 (IL8), CXCL8 (gene 3576); test: BSK_3C_IL8: BioMAP Diversity Plus: 3C Assay for Interleukin-8 (IL8) Biomarker Activity (AID 2283020); details: primary human endothelial cells (HUVEC); actives raise or lower the signal
Method in brief: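 Human vascular endothelial cells (umbilical vein) in the 3C system; IL-8 level detected by ELISA at 24 h post-dose, with DMSO as baseline.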

[10] = molecular target: human Vitamin D Receptor (VDR), VDR (gene 7421) (UniProt P11473); test: ATG_VDR_TRANS: Attagene TRANS-FACTORIAL HepG2 Assay for human Vitamin D Receptor (VDR) (AID 2283022; active means hit-call score of the fitted dose curve at least 0.9, where 1 is the maximum)
Sequence of human Vitamin D Receptor (VDR), VDR (gene 7421) (P11473 whole entry, looked up, the tested form may be a part): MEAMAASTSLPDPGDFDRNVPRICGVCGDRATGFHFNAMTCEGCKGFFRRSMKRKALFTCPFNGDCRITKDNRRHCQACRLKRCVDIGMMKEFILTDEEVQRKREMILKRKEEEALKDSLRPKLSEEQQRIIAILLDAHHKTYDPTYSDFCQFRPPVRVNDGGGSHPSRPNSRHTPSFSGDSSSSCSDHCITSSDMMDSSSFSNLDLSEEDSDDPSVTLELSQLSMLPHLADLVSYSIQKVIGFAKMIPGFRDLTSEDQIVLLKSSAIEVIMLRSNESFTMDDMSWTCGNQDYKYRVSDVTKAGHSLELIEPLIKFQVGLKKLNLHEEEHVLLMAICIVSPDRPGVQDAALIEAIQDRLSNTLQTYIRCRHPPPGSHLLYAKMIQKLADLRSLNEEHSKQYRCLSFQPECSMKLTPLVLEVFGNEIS
Method in brief: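 Steps: transfect HepG2 with GAL4-UAS-driven reporter constructs; dose compounds 24 h; isolate RNA, reverse-transcribe, PCR-amplify with 6-FAM-labelled primer extension and HpaI digestion; quantify fragments by capillary electrophoresis relative to DMSO.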

[11] = BSK_3C_SRB: Viability Assessment in the BioMAP Diversity Plus: 3C Assay (AID 2283023); details: primary human endothelial cells (HUVEC);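 further: fitted both ways against DMSO so a hit may be signal rise or drop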
Method in brief: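 Absorbance at 560 nm of sulforhodamine B-stained (0.1%) total protein served as a cytotoxicity readout in human umbilical vein endothelial cells, 24 h after chemical treatment. Signal was fitted bidirectionally relative to DMSO.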

[12] = read-out: Matrix Metallopeptidase 1 (MMP1), MMP1 (gene 4312); test: BSK_BE3C_MMP1: BioMAP Diversity Plus: BE3C Assay for Matrix Metallopeptidase 1 (MMP1) Biomarker Activity (AID 2283024); details: primary human bronchial epithelial cells; actives raise or lower the signal
Method in brief: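 Dose cells, wait 24 h, run MMP1 ELISA; cells are human bronchial epithelial primaries. Both increases and decreases relative to DMSO counted.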

[13] = BSK_3C_Vis: BioMAP Diversity Plus: 3C Assay for Morphology Visualization (AID 2283025); details: primary human endothelial cells (HUVEC);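 further: fitted both ways so gain or loss versus DMSO counts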;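 on AC50: light microscopy image of cell morphology used as background control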
Method in brief: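 Endothelial cells from human umbilical vein were treated with test chemicals for 24 h and inspected by light microscopy for changes in cell conformation.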

[14] = read-out: Pselectin, SELP (gene 6403); test: BSK_4H_Pselectin: BioMAP Diversity Plus: 4H Assay for Pselectin Biomarker Activity (AID 2283026); details: primary human endothelial cells (HUVEC); actives raise or lower the signal
Method in brief: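 Human vascular endothelium from umbilical vein; P-selectin measured by ELISA at 24 h post-dose, with cytotoxicity checked by sulforhodamine B total-protein staining in parallel cultures (0.1% SRB after 10% TCA fixation, read at 560 nm).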

[15] = BSK_4H_SRB: Viability Assessment in the BioMAP Diversity Plus: 4H Assay (AID 2283027); details: primary human endothelial cells (HUVEC);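 further: cells exposed to compound for 24 h before staining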;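 on AC50: curves fitted both ways versus DMSO so AC50 may be loss or gain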
Method in brief: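 Absorbance at 560 nm of SRB-stained total protein served as the viability read-out in confluent primary human umbilical vein endothelium 24 h after chemical treatment. Curves were fitted bidirectionally against DMSO as negative control.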

[16] = BSK_BE3C_SRB: Viability Assessment in the BioMAP Diversity Plus: BE3C Assay (AID 2283028); details: primary human bronchial epithelial cells;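 on AC50: fitted both ways so AC50 may mark signal gain or loss versus DMSO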
Method in brief: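 Cells (human bronchial epithelial, primary) are treated with chemicals, and after 24 h the parallel cultures are fixed in 10% TCA. These are then stained with 0.1% SRB and read at 560 nm. Gain or loss of signal is fitted relative to DMSO.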

[17] = read-out: Urokinase-type plasminogen activator receptor (uPAR), PLAUR (gene 5329); test: BSK_4H_uPAR: BioMAP Diversity Plus: 4H Assay for Urokinase-type plasminogen activator receptor (uPAR) Biomarker Activity (AID 2283030); details: primary human endothelial cells (HUVEC); actives raise or lower the signal
Method in brief: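 Cell-surface uPAR ELISA signal, measured 24 h after dosing human umbilical vein endothelial cells, was analyzed with bidirectional fitting relative to DMSO. Parallel SRB staining of total protein tracked overt cytotoxicity.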

[18] = molecular target: human RAR-related Orphan Receptor beta (RORb), RORB (gene 6096) (UniProt Q92753); test: ATG_RORb_TRANS: Attagene TRANS-FACTORIAL HepG2 Assay for human RAR-related Orphan Receptor beta (RORb) (AID 2283010; active means hit-call score of the fitted dose curve at least 0.9, where 1 is the maximum)
Sequence of human RAR-related Orphan Receptor beta (RORb), RORB (gene 6096) (Q92753 whole entry, looked up, the tested form may be a part): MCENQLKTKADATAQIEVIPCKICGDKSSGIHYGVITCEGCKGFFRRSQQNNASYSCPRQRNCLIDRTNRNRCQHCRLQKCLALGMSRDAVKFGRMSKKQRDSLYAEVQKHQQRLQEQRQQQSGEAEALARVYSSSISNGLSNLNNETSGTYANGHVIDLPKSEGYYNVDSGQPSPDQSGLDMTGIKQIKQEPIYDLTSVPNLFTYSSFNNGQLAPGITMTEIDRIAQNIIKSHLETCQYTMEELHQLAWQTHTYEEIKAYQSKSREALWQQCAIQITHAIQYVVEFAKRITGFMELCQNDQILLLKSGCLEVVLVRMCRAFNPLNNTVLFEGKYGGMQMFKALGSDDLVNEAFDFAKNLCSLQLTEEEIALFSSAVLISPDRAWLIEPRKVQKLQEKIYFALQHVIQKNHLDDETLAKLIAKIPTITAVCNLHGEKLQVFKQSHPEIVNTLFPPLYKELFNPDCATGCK
Method in brief: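 In this TRANS-format test, human HepG2 cells express chimeric NR-Gal4 fusion proteins driving GAL4-UAS reporters. After 24 h dosing, reporter transcripts are measured by fluorescent RT-PCR/capillary electrophoresis, with DMSO as negative control.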

[19] = read-out: Monokine induced gamma interferon (MIG), CXCL9 (gene 4283); test: BSK_3C_MIG: BioMAP Diversity Plus: 3C Assay for Monokine induced gamma interferon (MIG) Biomarker Activity (AID 2283021); details: primary human endothelial cells (HUVEC); actives raise or lower the signal
Method in brief: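 After 24 h of treatment, human umbilical vein endothelial cultures (3C system) had their MIG biomarker level determined by ELISA, with DMSO serving as negative control.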

[20] = read-out: Thrombomodulin, THBD (gene 7056); test: BSK_3C_Thrombomodulin: BioMAP Diversity Plus: 3C Assay for Thrombomodulin Biomarker Activity (AID 2283029); details: primary human endothelial cells (HUVEC); actives raise or lower the signal
Method in brief: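 Thrombomodulin ELISA, human primary HUVEC, 24 h post-dose; data fitted in both directions relative to DMSO.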

Measured: AC50

Sequence of E-selectin (Homo sapiens) (P16581 whole entry, looked up): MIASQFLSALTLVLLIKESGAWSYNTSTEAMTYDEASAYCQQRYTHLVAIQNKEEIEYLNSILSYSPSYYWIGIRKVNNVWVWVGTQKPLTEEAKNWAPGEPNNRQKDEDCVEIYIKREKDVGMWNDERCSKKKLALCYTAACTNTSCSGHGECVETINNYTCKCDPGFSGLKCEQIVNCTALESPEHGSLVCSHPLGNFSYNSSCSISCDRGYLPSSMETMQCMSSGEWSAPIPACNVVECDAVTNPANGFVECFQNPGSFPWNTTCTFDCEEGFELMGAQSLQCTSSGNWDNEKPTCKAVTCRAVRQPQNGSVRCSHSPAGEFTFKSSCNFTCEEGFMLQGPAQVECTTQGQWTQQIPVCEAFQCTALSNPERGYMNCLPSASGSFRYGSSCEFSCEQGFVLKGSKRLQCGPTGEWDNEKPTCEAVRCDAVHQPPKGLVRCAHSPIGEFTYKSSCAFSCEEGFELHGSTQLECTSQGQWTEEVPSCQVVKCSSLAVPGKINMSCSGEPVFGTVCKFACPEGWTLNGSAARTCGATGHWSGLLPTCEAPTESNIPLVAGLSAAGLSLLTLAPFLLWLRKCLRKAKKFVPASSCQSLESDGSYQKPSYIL

O=C(Nc1ccccc1)Nc1cnns1
active: [8] 36.1 µM
not listed: [18] | [19] | [20]
inactive: all other assays above

CCC(C)(C)C(=O)OC1=C(c2ccc(Cl)cc2Cl)C(=O)OC12CCCCC2
active: [4] 19.9 µM | [5] 31 µM | [6] 29.4 µM | [7] 15.1 µM | [8] 11 µM | [9] 30.9 µM | [11] 26.1 µM | [12] 36.6 µM | [13] 29.4 µM | [14] 36.5 µM | [15] 34.3 µM | [16] 31.3 µM | [17] 32 µM
inactive: [18] | [1] | [2] | [10]

O=C(O)C(F)(F)C(F)(F)C(F)(F)C(F)(F)C(F)(F)C(F)(F)C(F)(F)F
inactive: [18] | [1] | [2] | [3] | [4] | [5] | [6] | [7] | [8] | [9] | [10] | [11] | [12] | [13] | [14] | [15] | [16] | [17]
active: [3] 57 µM and 37.4 µM and 56.2 µM | [9] 30 µM and 16 µM and 22.5 µM | [11] 46.1 µM | [12] 25.8 µM [middle of 5 runs] | [17] 1.49 µM

O=C(O)CCCOc1ccc(Cl)cc1Cl
active: [3] 27 µM
inactive: [18] | [1] | [2] | [3] | [4] | [5] | [6] | [7] | [8] | [9] | [10] | [11] | [12] | [13] | [14] | [15] | [16] | [17]

O=C(NC(=O)c1c(F)cccc1F)Nc1ccc(OC(F)(F)C(F)OC(F)(F)F)c(Cl)c1 (stereo not drawn)
active: [4] 12.7 µM | [8] 14 µM
not listed: [1] | [3] | [10] | [18] | [19] | [20]
inactive: all other assays above

CC[C@H](C)[C@H]1O[C@]2(C=C[C@@H]1C)C[C@@H]1C[C@@H](C/C=C(\C)[C@@H](O[C@H]3C[C@H](OC)[C@@H](O[C@H]4C[C@H](OC)[C@@H](O)[C@H](C)O4)[C@H](C)O3)[C@@H](C)/C=C/C=C3\CO[C@@H]4[C@H](O)C(C)=C[C@@H](C(=O)O1)[C@]34O)O2 (tested in a mixture with another compound)
inactive: [2] | [3] | [10]
active: [4] 9.55 µM | [5] 9.4 µM | [6] 6.9 µM | [7] 6.96 µM | [8] 5.8 µM | [9] 6.07 µM | [11] 5.58 µM | [12] 11.1 µM | [13] 3.78 µM | [14] 5.3 µM | [15] 8.22 µM | [16] 4.65 µM | [17] 8.93 µM

Clc1ccccc1-c1nnc(-c2ccccc2Cl)nn1
active: [7] 20 µM
not listed: [1] | [18]
inactive: all other assays above

COc1cc(OC)nc(NC(=O)NS(=O)(=O)c2cc(NC=O)ccc2C(=O)N(C)C)n1
not listed: [1] | [3] | [10] | [18] | [19] | [20]
inactive: all other assays above

CCCN(CCOc1c(Cl)cc(Cl)cc1Cl)C(=O)n1ccnc1
active: [5] 22.1 µM | [7] 20 µM | [8] 37 µM | [11] 32 µM | [14] 33.8 µM | [15] 29.8 µM | [16] 28.9 µM
not listed: [10] | [18] | [19] | [20]
inactive: all other assays above

COP(=O)(OC)OC=C(Cl)Cl
inactive: [5] | [6] | [7] | [9] | [11] | [12] | [15] | [16] | [17]
active: [8] 20 µM | [13] 9.8 µM | [14] 16.8 µM

CC1(C)C(C=C(Cl)Cl)C1C(=O)OC(C#N)c1ccc(F)c(Oc2ccccc2)c1 (stereo not drawn)
active: [7] 7.95 µM | [11] 8.15 µM | [13] 9.8 µM
not listed: [18] | [19] | [20]
inactive: all other assays above

COP(=S)(OC)Oc1ccc([N+](=O)[O-])cc1
active: [4] 8.4 µM | [6] 33.8 µM | [8] 17.4 µM | [9] 2.36 µM | [11] 23 µM | [13] 14.4 µM | [15] 5.97 µM
not listed: [1] | [2] | [18] | [19] | [20]
inactive: all other assays above
